Active and inactive are the calls of the source.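 Rule for the calls: active = valid curve fit with half-effect dose at most 10 µM and total binding change across doses of 30 points or more; inactive = the rest.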
experiment: small GTPase nucleotide-binding inhibition, multiplex panel – biochemical, round 1 SAR, Mg buffer, multiplex flow cytometry, selectivity assay for Cdc42 probe extension project, SAR follow-up (AID 588477); conditions: GST-GTPase beads, Bodipy-GTP binding, Ras constitutively active; series mostly up to 100 µM; percent response (remaining binding): at the top concentration

Percent response (remaining binding), inactive:
O=C(C#Cc1ccccc1)c1cccc([N+](=O)[O-])c1 28.2%
COc1ccc(C2CC(c3ccccc3)=NN2c2ccc(S(N)(=O)=O)cc2)cc1 (stereo not drawn) -36.9%
NS(=O)(=O)c1ccc(N2N=C(c3ccccc3)CC2c2ccccc2)cc1 (stereo not drawn) 29.9%

From PubChem BioAssay AID588477 (NMMLSC, 2011)
